Among the data in PubChem BioAssay (NCATS) are outcome values, retold here.

Results filed as inconclusive are left out. Activity calls are given as the source filed them. Calls come from the whole dose curve; as a rule, active = well fitted curve in the direction sought with a large enough effect in the signal ratio (not every such curve was filed as active); inconclusive = small, poorly fitted or top-dose-only effect, or effect the other way, or a change in a side signal; inactive = no such curve, though single readings can be large or run the other way; the % refers to the signal ratio.

Tyrosine-protein phosphatase non-receptor type substrate 1 (Homo sapiens) + Leukocyte surface antigen CD47 (Homo sapiens), sequence (P78324 whole entry, looked up, the tested form may be a part): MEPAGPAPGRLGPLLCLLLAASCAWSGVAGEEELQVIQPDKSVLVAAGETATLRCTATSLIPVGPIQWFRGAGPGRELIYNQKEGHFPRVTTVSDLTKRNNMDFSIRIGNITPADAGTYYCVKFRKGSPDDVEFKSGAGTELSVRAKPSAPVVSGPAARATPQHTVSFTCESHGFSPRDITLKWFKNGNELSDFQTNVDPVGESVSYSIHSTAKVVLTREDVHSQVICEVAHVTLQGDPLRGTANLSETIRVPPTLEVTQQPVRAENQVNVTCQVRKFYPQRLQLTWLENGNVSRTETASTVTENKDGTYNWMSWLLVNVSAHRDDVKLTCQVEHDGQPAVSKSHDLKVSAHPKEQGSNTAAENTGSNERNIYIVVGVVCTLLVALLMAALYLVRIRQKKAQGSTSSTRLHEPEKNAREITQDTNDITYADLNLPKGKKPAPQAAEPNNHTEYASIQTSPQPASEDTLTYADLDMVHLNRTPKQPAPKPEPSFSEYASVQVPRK
Tyrosine-protein phosphatase non-receptor type substrate 1 (Homo sapiens) + Leukocyte surface antigen CD47 (Homo sapiens), sequence (Q08722 whole entry, looked up, the tested form may be a part): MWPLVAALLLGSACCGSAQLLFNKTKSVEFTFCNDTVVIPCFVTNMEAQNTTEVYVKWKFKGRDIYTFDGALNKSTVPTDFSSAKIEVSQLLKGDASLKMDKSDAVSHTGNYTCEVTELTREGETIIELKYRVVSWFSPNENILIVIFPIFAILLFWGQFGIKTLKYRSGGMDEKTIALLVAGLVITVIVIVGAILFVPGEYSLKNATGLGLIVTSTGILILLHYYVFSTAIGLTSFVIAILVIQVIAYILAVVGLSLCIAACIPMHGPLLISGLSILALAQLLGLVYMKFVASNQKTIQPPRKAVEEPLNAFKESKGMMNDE

The assay addresses Tyrosine-protein phosphatase non-receptor type substrate 1 (Homo sapiens) + Leukocyte surface antigen CD47 (Homo sapiens) (UniProt P78324+Q08722). Description: CD47-SIRPalpha protein protein interaction - HTRF assay qHTS validation (AID 1347058). The settings on record: TR-FRET HTRF CD47-His / biotin-SIRPalpha binding, ratio 665/615; series mostly up to 38.3 µM. From the text: SIRPalpha is a myeloid cell expressed immunomodulatory receptor that binds the tumor expressed immune checkpoint CD47. Therapeutic disruption of this interaction leads to immune-mediated tumor rejection. This assay was used to quantitate CD47-SIRPalpha binding biochemically and evaluate chemical libraries for novel CD47-SIRPalpha inhibitors. To recapitulate the biological interaction of CD47 and SIRPalpha, we designed expression constructs to produce their recombinant, soluble, extracellular interaction domains. CD47 was produced with an N-terminal 6His tag. SIRPalpha was produced with an N-terminal Avi-Tag for site-specific biotin incorporation. The CD47-SIRPalpha interaction was measured by TR-FRET using affinity tag linked reagents (anti-6His-Eu donor and streptavidin-XL665 acceptor). SIRPalpha without biotin incorporation was used as a positive control inhibitor.
SEQUENCE No. (e.g., 1, 2, 3, etc.); […] (e.g., Cells, Incubation, Reagent, etc.); VALUE and DESCRIPTION.
1a. Reagent. 3 uL CD47-His (12.5 nM) and Anti-His Eu Donor reagent (0.7 nM) added to respective wells in Assay buffer; white/solid bottom high base, med bind 1536-well plates (Greiner 789075)
1b. Reagent. 2 uL Assay buffer negative control for background fluorescence
2. Reagent. 23 nL library compounds (7-pt, 1:4 intraplate titration series) or DMSO control transferred by Pin Tool
3. Centrifuge. Centrifuge plate for 30 s at 1000 RPM
4. Incubation.#Incubate reagents at room temperature for 30 min, protected from light
5. Reagent. 2 uL SIRPalpha-biotin (100 nM) in Assay buffer
6. Incubation.#Incubate reagents at room temperature for 30 min, protected from light
7. Reagent. 1 uL SAV-XL665 (85 nM) acceptor reagent added to respective wells
8. Centrifuge. Centrifuge plate for 30 s at 1000 RPM
9. Incubation. Incubate reagents at room temperature for 30 min, protected from light
10. Detector. Measure Top TR-FRET on EnVision (Eu/APC filter set); calculate ratio Ch1/Ch2
1. Assay buffer composition.#Phosphate buffered saline (PBS; 10 mM Phosphate, 137 mM NaCl, and 2.7 mM KCl; pH 7.4), 0.05% IGEPAL CA-630
2. 23nL of […] library compounds (7 plates) or DMSO vehicle control transferred to 9 Greiner white/solid bottom high base, TC plates in 7 interplate 1:5 titrations (see Yasgar, A. et al. 2008) with Pintool. Two of the 9 plates are DMSO-only in compound field at beginning and end of compound library-treated plates.
10. Detector settings#Mirror = LANCE/DELFIA Dual Enh; Ex. Filter = UV2[TRF] 320; Em. Filter = APC 665; 2nd Em. Filter = Europium 615; Measurement h = 6.5; Ex. light (%) = 100; Delay = […]; Window t = 100 us; No. Seq. windows = 1; Time between flashes = 2000us; No. of flashes = 100; No. of flashes for 2nd detector = 100; Calculation: "Ratio Ch1/Ch2"
A general note: TR-FRET usually uses a lanthanide donor and a delayed reading to cut background.
As for `NC(N)=NCCCCN=C(N)N`, the outcome was inactive.
As to `Cc1nn(-c2ccccc2)c(C)c1/C=N/N1CCN(Cc2ccccc2)CC1`, the outcome was inactive.
In the case of `COC(=O)C1=CO[C@@H](O)[C@@H]2C(CO)=CC[C@H]12`, the outcome was inactive.
Take `CC(C)N(CCC(=O)c1ccc2ccccc2c1)Cc1ccccc1`: the outcome was inactive.
The same measure for `CCN(CC)CCNC(=O)c1ccc(NS(C)(=O)=O)cc1`: “inactive”.
For the compound `N[C@@H](Cn1ccc(=O)c(O)c1)C(=O)O`, the outcome was inactive.
The same measure for `Brc1ccc([C@H]2CN3CCSC3=N2)cc1`: “inactive”; for `COc1ccccc1N1CCN(CCN2C(=O)CC3(CCCC3)CC2=O)CC1`: “inactive”.
Take `Nc1ncnc2n[nH]c(Nc3ccc(F)cc3)c12`: the result was inactive.
The same measure for `Clc1ccc2c(c1)N=C(N1CCNCC1)c1ccccc1N2`: “inactive”.
Take `C[N+](C)(C)CCO`: the result was inactive.
